# Bioassay records deposited in PubChem BioAssay by National Center for Advancing Translational Sciences (NCATS).
# Hits are enriched below; roughly 3.6% of the tested compounds scored in any of these assays.
# HepG2 viability = qHTS for Inhibitors of TGF-b: Cytotox Counterscreen | hit rate 0.76% among 410,000 | Potency, µM (top dose mostly 46.1 µM), inactives show at the highest dose activity change, negative = cytotoxicity, most hits filed as cytotoxic | HepG2 CAGA-GFP viability, ATP luminescence, 18 h
#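 CellTiter-Glo luminescence gave cytotoxicity after 18 hours at 37 degrees C. The cells were HepG2 CAGA-GFP in 1% FBS DMEM, stimulated with 500 pg/mL TGF-beta after compound addition. %Activity was normalised to no-cell wells (complete cell-killing) and DMSO (no toxicity), and curves were fitted and classified.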
# TGFb inhibitor = qHTS for Inhibitors of TGF-b; hit rate 1.2% among 410,000; Potency, µM (doses to about 46.1 µM), for the others: at the highest dose activity, negative = inhibition, actives largely listed as inhibitors; HepG2 CAGA-GFP TGF-b/SMAD3 reporter, GFP fluorescence, 18 h; TGF-beta stimulated, 500 pg/mL final; AID 588855, 2011; also: % is scaled to controls: 0 for no effect and ±100 for the full control effect; nearly all actives have a fitted effect of over 65% in size
#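 Per well, imaged GFP fluorescence of HEPG2 CAGA-GFP cells gives the signal; cells get compound, then TGF-beta (500 pg/mL final), 18 h at 37 degrees C; %Activity versus -TGF-beta and +DMSO controls.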
# Nrf2 block = Nrf2 qHTS screen for inhibitors; hit rate 2.1% among 360,000; Potency, µM (doses to about 46 µM), without a hit: top-dose activity change, negative = inhibition, usual class: inhibitors; AID 504444, 2011; A549 ARE-Fluc reporter, luciferase luminescence, 18-24 h; also: % is scaled to controls: 0 for no effect and ±100 for the full control effect; nearly all actives have a fitted effect of over 60% in size
#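 Two sequential reads on A549 ARE_Fluc cells exposed to compound for 18-24 h: a CellTiter-Fluor fluorescence read for viability, then a luciferase luminescence read for Nrf2/ARE activity.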
# A549 viability = Nrf2 qHTS screen for inhibitors: counterscreen for cytotoxicity; Potency, µM (doses to about 46 µM), inactives show at the highest dose activity change, negative = cytotoxicity, most hits filed as inhibitors; AID 504648, 2011; A549 ARE-Fluc cells, CellTiter-Fluor viability, 18-24 h; hit rate 0.16% among 390,000; also: % is scaled to controls: 0 for no effect and ±100 for the full control effect
#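 A549 ARE_Fluc cells in 5% FBS OPTI-MEM were exposed to compounds in concentration-response for 18-24 h at 37 deg C. Viability was read by CellTiter-Fluor fluorescence (Ex 405/Em 525) after 30 min, before the luciferase read.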
# Nrf2 ARE act = qHTS of Nrf2 Activators | hit rate 0.31% among 410,000 | AREc32 ARE-luciferase reporter (MCF7-derived line), luminescence, 24 h | Potency, µM (doses to about 46.1 µM), for the others: at the highest dose activation, most hits filed as activators; also: % of control where 0% means no effect; nearly all actives have a fitted effect of over 65% in size
#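 ARE-driven firefly luciferase activity in AREc32 cells measured after a 24 hr compound exposure at 37 deg C, using Steady-Glo reagent and a 30 min room-temperature hold.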
# * marks the source's active call; other numbers are inactive results; ? = inconclusive; . = no result given; ! = not active in a repeat; [ ] = another dose, or the depositor's remark. Calls follow the shape of the dose curve; as a rule, active = well fitted curve in the direction sought with a large enough effect; inconclusive = small, poorly fitted or top-dose-only effect, or another doubt; inactive = no such curve, though single readings can be large; an effect the other way counts as inactive or inconclusive. Potency is read from the fitted curve at half-maximal effect.
SMILES,HepG2 viability,TGFb inhibitor,Nrf2 block,A549 viability,Nrf2 ARE act
CC(C)C(=O)Nc1cccc(NC(=S)NC(=O)c2ccccc2Cl)c1,-31.3%,0.0%,?,-11.5%,2.6%
CCCNC(=O)c1ccc2c(c1)N=C(CCC)c1ccccc1S2,-27.7%,8.91µM*,7.3%,-4.8%,0.1%
Cc1c(Cl)cccc1-n1c(SCC(=O)NCc2ccccc2)nc2n[nH]c(C)c2c1=N,-60.2%,11.2µM*,.,3.0%,0.4%
CC(C)c1ccc(OCC(=O)NC2CC(C)(C)NC(C)(C)C2)c(Br)c1,11.2µM*,?,19.6%,-19.4%,4.9%
Cc1cccc2sc(N(CCCN(C)C)C(=O)COc3ccc(Cl)cc3)nc12,22.4µM*,-25.1%,11.6%,-5.4%,2.0%
N/C(=N\S(=O)(=O)c1cc(C(F)(F)F)cc(C(F)(F)F)c1)c1ccc(Cl)cc1,-119.4%,10µM*,?,8.7%,-3.7%
CC(=O)Nc1cccc(C(=O)/C=C/c2ccc(Br)cc2)c1,-37.8%,?,?,?,?
O=C(NCc1ccc(Cl)cc1)Nc1ccc(F)cc1,-7.3%,-7.8%,12.2%,-5.3%,0.0%
CCOc1ccccc1N1CC(C(=O)NC2CCCCCC2)CC1=O (configuration not stated),14.0%,22.0%,1.7%,-5.3%,0.0%
CCOC(=O)N1CCN(C(=O)COc2ccc3c(c2)C(=O)CC2(CCN(C(C)=O)CC2)O3)CC1,7.9%,-6.8%,2.1%,15.8%,0.0%
CC(C)(C)C(=O)Nc1ccc(-c2nc3ccccc3s2)cc1,-3.0%,37.4%,2.59µM*,1.4%,-3.3%
O=C(COc1ccccc1)NCc1ccc2c(c1)CCN2C(=O)c1ccc(Cl)cc1,-1.0%,31.1%,.,-16.4%,0.0%
O=C(NCc1ccco1)C(=O)NCC1OCCN1S(=O)(=O)c1cc(F)ccc1F (configuration not stated),-15.5%,-18.8%,-24.7%,1.0%,-0.1%
CCCOc1cc(C)c(S(=O)(=O)NC2CC(C)(C)NC(C)(C)C2)cc1C,11.2µM*,?,12.2%,-6.8%,4.4%
CCOC(=O)N1CCN(C(=O)CSc2nc3c([nH]c4ccccc43)c(=O)n2C)CC1,-75.3%,12.6µM*,?,-1.3%,-1.2%
C=CCNc1nc(NCc2cccc(OC)c2)c2sc(-c3ccccc3)cc2n1,11.2µM*,?,.,.,-0.3%
CC(=O)c1c(C)oc2ccc(N(C(C)=O)S(=O)(=O)c3cccc4cccnc34)cc12,9.6%,-5.2%,18.4µM*,-13.8%,-0.2%
COCC(=O)Nc1cc(Cl)ccc1C,-0.9%,-19.1%,-5.7%,4.3%,0.1%
CC(=O)c1c(C(C)=O)c(C)n(-c2nc(-c3ccc(Br)cc3)c(C)s2)c1C,-12.2%,-19.2%,25.9µM*,?,-0.3%
C/C(CC(=O)Nc1ccc(Cl)c(C(F)(F)F)c1)=N\NC(=O)c1cccc(O)c1,-2.5%,-4.9%,-16.6%,-13.9%,1.2%
CCCC(=O)Oc1ccc(-c2nccc(C(OC)OC)n2)cc1,4.6%,15.3%,?,-0.6%,-0.8%
Cc1ccc(C(=O)/C=C/C(=O)O)cc1,-27.7%,?,3.5%,12.2%,22.4µM*
COc1ccc(-c2noc(-c3ccc(N4CCN(c5ccc(OC)cc5)CC4)c([N+](=O)[O-])c3)n2)cc1,-11.2%,?,26.5%,-0.7%,0.6%
O=C(N/N=C/c1ccccn1)c1ccc(Cl)cc1,-25.8%,?,?,?,7.6%
CCc1nc(Nc2ccc(OC)c(OC)c2)c2nnn(Cc3ccccc3Cl)c2n1,-30.4%,?,10.3µM*,?,2.3%
SMILES,HepG2 viability,TGFb inhibitor,Nrf2 block,A549 viability,Nrf2 ARE act
Cn1cc(S(=O)(=O)N2CCCCCC2)cc1C(=O)NCc1ccccc1Cl,0.6%,5.01µM*,.,-1.5%,3.5%
O=C1CC(C(=O)NC2CCCCC2)C(c2ccccc2)O1 (configuration not stated),3.9%,-19.9%,11.7%,-1.1%,0.1%
Cc1ccc(/C=C2\SC(=S)N(CCCC(=O)Nc3cccnc3)C2=O)cc1,-1.0%,-17.0%,11.6µM*,?,-2.0%
CCc1nccn1S(=O)(=O)c1ccc2ccc(C)cc2c1,18.4%,5.9%,.,-3.5%,-0.4%
CCOc1cc(CNCCCN2CCOCC2)cc(Cl)c1OCC(=O)NC(C)(C)C,-7.3%,6.3%,6.1%,-7.5%,0.1%
CN(C)CCNC(=O)c1sc2nc(-c3ccccc3)cc(C(F)(F)F)c2c1N,11.2µM*,?,-13.2%,0.0%,?
CCCCCN1CSC(=S)N(Cc2ccccc2)C1,-8.5%,10µM*,0.2%,-0.6%,-0.7%
Cc1n[nH]c(=S)n1/N=C/c1ccc(-c2ccccc2[N+](=O)[O-])o1,-81.9%,-2.3%,.,?,10µM*
O=C(COc1ccccc1)Nc1ccccc1Oc1ccccc1,0.3%,-9.1%,?,22.1%,-0.6%[9.22 µM]
COc1ccc(/C=N/NC(=O)c2ccc(CSc3nc(C)cc(C)n3)cc2)cc1O,1.3%,-12.0%,20.6µM*,-24.6%,6.3%
Cc1ccccc1C(=O)Nc1ccc(-c2nc3ccc(C(=O)c4ccccc4)cc3[nH]2)cc1,1.2%,22.8%,20.6µM*,-9.6%,2.6%
O=C1CC(Sc2nnc(-c3ccccc3O)o2)C(=O)N1c1ccccc1 (configuration not stated),-46.7%,?,1.5%,3.8%,4.7%
COc1ccc(-c2nc(C#N)c(N3CCc4ccccc4C3)o2)cc1OC,-21.4%,8.0%,20.6µM*,-5.1%,2.5%
CCOC(=O)c1[nH]c2ccc(OC)cc2c1NC(=S)N1CCN(c2ccc(F)cc2)CC1,-4.9%,-22.3%,-18.8%,-1.2%,1.8%
CCOc1ccccc1NC(=O)C(Cc1ccccc1)NS(=O)(=O)c1ccc(Br)s1 (configuration not stated),-26.8%,?,18.4µM*,-10.5%,0.0%
C#CCOCCOCCOCCNc1nc(N2CCN(C(=O)CCCCCCCCCCNC(=O)[C@H](CCCCN)n3cc(C)nn3)CC2)nc(N2CCN(C(=O)CCCCCCCCCCNC(=O)[C@H](CCCCN)n3cc(CCCC(=O)O)nn3)CC2)n1,8.4%,?,11.0%,-1.9%,-0.8%
c1ccc(Nc2nc(-c3ccncc3)cs2)cc1,-22.2%,41.0%,?,14.2%,?
Nc1ccc(/C=C/C(=O)c2cccs2)cc1,-8.9%,0.3%,?,-0.7%,?
COc1cc(C)c(S(=O)(=O)NC2CC(C)(C)NC(C)(C)C2)cc1C,-9.0%,-0.1%,6.2%,9.0%,0.3%
COc1ccccc1NC(=O)COc1ccc(-c2nn(C)c(=O)c3ccccc23)cc1,-0.6%,7.94µM*!,?,-7.0%,4.3%
